# Measured values reported in the supplement of paper PMC9446081.
# Hit rate of the full screen: of about 39,000 compounds, about 220 (0.56%) showed activity. This is one part of a sample in which actives are shown more often than they occur.
# System: Escherichia coli K-12 BW25113
# Assay: relative growth (OD600 normalised to plate interquartile mean) (fraction); higher = less growth inhibition, active = 0.2 or less
# Settings: 50 µM; LB; incubation time: overnight (16-24 h)
# 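Note: Wild-type cells incubated without shaking, value is the mean of two biological replicates.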
row,Structure (SMILES),relative growth
1,CN1CCOC[C@]2(CCCNC2)C1,0.994 (inactive)
2,NCC(=O)c1ccccc1,1 (inactive)
3,COc1ccc(C(CN(C)C)C2(O)CCCCC2)cc1.Cl (stereo unspecified),1.14 (inactive)
4,CN[C@@H]1[C@@H](O)[C@@H](O[C@@H]2[C@@H](O)[C@H](O[C@H]3O[C@H](CN)CC[C@H]3N)[C@@H](N)C[C@H]2N)OC[C@]1(C)O.CN[C@@H]1[C@@H](O)[C@@H](O[C@@H]2[C@@H](O)[C@H](O[C@H]3O[C@H]([C@@H](C)N)CC[C@H]3N)[C@@H](N)C[C@H]2N)OC[C@]1(C)O.CN[C@@H]1[C@@H](O)[C@@H](O[C@@H]2[C@@H](O)[C@H](O[C@H]3O[C@H]([C@@H](C)NC)CC[C@H]3N)[C@@H](N)C[C@H]2N)OC[C@]1(C)O,0.624 (inactive)
5,NC(=O)c1cn([C@H]2O[C@@H](CO)[C@H](O)[C@@H]2O)c2ncnc(N)c12,0.892 (inactive)
6,C[C@@]1(C(=O)O)[C@H]2CC[C@@H](O2)[C@@]1(C)C(=O)O,0.979 (inactive)
7,[NH2][Pt]1([NH2])[O]C(=O)C2(CCC2)C(=O)[O]1,0.958 (inactive)
8,O=C1C=C2C(=CCOC2O)O1 (stereo unspecified),0.0434 (active)
9,CO[C@@H]1C=C[C@@H]2[C@H]1N2CCO (stereo partly specified),0.968 (inactive)
10,CCC(=O)CCCCC[C@@H]1NC(=O)[C@H]2CCCCN2C(=O)[C@H]([C@H](C)CC)NC(=O)[C@H](Cc2cn(OC)c3ccccc23)NC1=O,1 (inactive)
11,C[N+](C)(C)CCCl,1 (inactive)
12,"CC12CCC3C(CCC4CC(=O)CCC43C)C1CCC2=O (stereo not drawn) [""5alpha-ANDROSTAN-3,17-DIONE""]",0.862 (inactive)
13,C[C@@]12C(=O)OC(=O)[C@]1(C)[C@H]1CC[C@@H]2O1,0.933 (inactive)
14,Cn1ncnc2c(=O)n(C)c(=O)nc1-2,0.0341 (active)
15,CC12CCC(O)CC1CCC1C2CC(O)C2(C)C(C3=CC(=O)OC3)CCC12O (stereo unspecified),0.988 (inactive)
16,[O-][n+]1ccccc1[S][Zn][S]c1cccc[n+]1[O-],0.0506 (active)
17,Cc1nc(-c2ccc(-c3ccc(C(=O)N4CCc5cc6c(cc54)C4(CCN(C)CC4)CO6)cc3)c(C)c2)no1,0.932 (inactive)
18,CC(=O)[O][Hg][c]1ccccc1,0.0564 (active)
19,CN1[C@@H]2CC[C@H]1C[C@H](O)C2,1 (inactive)
20,CCCCOC(=O)c1ccccc1C(=O)OCCCC,1.11 (inactive)
21,CN1CC(=O)N(c2cccnc2)C[C@]12CCNC2,0.998 (inactive)
22,C=C(C)[C@@H]1CCC(C)=C[C@H]1c1c(O)cc(CCCCC)cc1O,1.01 (inactive)
23,CC1=C(O)C(=O)C=C2C1=CC=C1C2(C)CCC2(C)C3CC(C)(C(=O)O)CCC3(C)CCC12C (stereo unspecified),1.02 (inactive)
24,CO[C@@H]1C[C@@H](C[C@H]2CC[C@H](C)[C@H]([C@@H](C)C(=O)O)O2)O[C@]2(O[C@](C)([C@H]3CC[C@@](C)([C@H]4O[C@@H]([C@H]5O[C@@](O)(CO)[C@H](C)C[C@@H]5C)C[C@@H]4C)O3)C[C@H]2C)[C@@H]1C,0.945 (inactive)

row,Structure (SMILES),relative growth
1,CCCCCCCCCCCCCC(=O)O[C@@H]1[C@@H](C)[C@@]2(O)[C@@H](C=C(CO)C[C@]3(O)C(=O)C(C)=C[C@@H]23)[C@@H]2C(C)(C)[C@]12OC(C)=O,1.02 (inactive)
2,CC(=O)OC[C@]12CCC(C)=C[C@H]1O[C@@H]1[C@H](O)[C@@H](OC(C)=O)[C@@]2(C)[C@]12CO2,0.969 (inactive)
3,Oc1cc(Cl)ccc1Oc1ccc(Cl)cc1Cl,0.0446 (active)
4,C[C@@H](N)Cc1ccc(O)cc1,0.992 (inactive)
5,CC(C)C[C@@H]1C(=O)N2CCC[C@@H]2[C@]2(O)O[C@@](NC(=O)[C@@H]3C=C4c5cccc6[nH]cc(c56)C[C@@H]4N(C)C3)(C(C)C)C(=O)N12,1.04 (inactive)
6,CCCCCCCCCC(=O)O[C@@H]1[C@@H](C)[C@]2(O)[C@@H](C=C(CO)C[C@]3(O)C(=O)C(C)=C[C@@H]23)[C@@H]2C(C)(C)[C@@]12OC(=O)CCCCCCCCC,1.03 (inactive)
7,CC(=O)Oc1ccc(Cl)c2cccnc12,0.0572 (active)
8,OCC(Br)(Br)Br,1.02 (inactive)
9,O=C1N[C@@H]2C(=C[C@H](O)[C@@H](O)[C@H]2O)c2cc3c(c(O)c21)OCO3,0.913 (inactive)
10,Cc1nn[nH]n1,0.979 (inactive)
11,CN(C)[C@@H]1C(=O)C(C(N)=O)=C(O)[C@@]2(O)C(O)=C3C(=O)c4c(O)cccc4[C@](C)(O)[C@H]3C[C@@H]12,0.0416 (active)
12,CC(=O)O[C@H]1C[C@H](O[C@H]2[C@@H](O)C[C@H](O[C@H]3[C@@H](O)C[C@H](O[C@H]4CC[C@@]5(C)[C@@H](CC[C@H]6[C@@H]5C[C@@H](O)[C@]5(C)[C@@H](C7=CC(=O)OC7)CC[C@]65O)C4)O[C@@H]3C)O[C@@H]2C)O[C@H](C)[C@H]1O[C@@H]1O[C@H](CO)[C@@H](O)[C@H](O)[C@H]1O,0.986 (inactive)
13,CCCCCCCCCCCCCCCC[n+]1ccccc1.[Cl-],0.0713 (active)
14,NNc1ccn([C@H]2O[C@@H](CO)[C@@H](O)[C@@H]2O)c(=O)n1,0.394 (inactive)
15,CCCN1CC(CSC)CC2c3cccc4[nH]cc(c34)CC21.CS(=O)(=O)O (stereo unspecified),1.15 (inactive)
16,CC(C)=CCCC1(C)C=Cc2c(O)c3c(c(CC=C(C)C)c2O1)OC12C(=CC4CC1C(C)(C)OC2(CC=C(C)C(=O)O)C4=O)C3=O (stereo unspecified),1.01 (inactive)
17,CC(=O)N1CCCC[C@]12CCNC2,0.984 (inactive)
18,COP(=S)(OC)Oc1cc(Cl)c(Cl)cc1Cl,0.0496 (active)
19,O=c1[nH]c2ccccc2n1C1CCN(Cc2ccc(-c3nc4cc5[nH]cnc5cc4nc3-c3ccccc3)cc2)CC1,1.09 (inactive)
20,CCC(N)C(O)c1ccc(O)c(O)c1.Cl (stereo unspecified),0.99 (inactive)
21,O=C1C=C2C(=CCO[C@@H]2O)O1,1 (inactive)
22,COc1c(C[C@@H](C)O)c2c3c(C[C@@H](C)O)c(OC)c(=O)c4c(O)cc5c(c6c(cc(O)c(c1=O)c62)OCO5)c43,1.08 (inactive)
23,CNC(=O)Oc1cccc2ccccc12,1.05 (inactive)
24,O=[N+]([O-])c1ccc(N(CCO)CCO)c2c1no[n+]2[O-],0.0367 (active)

row,Structure (SMILES),relative growth
1,C[CH2][Hg][S]c1ccccc1C(=O)[O-].[Na+],0.0484 (active)
2,N#Cc1cccnc1,1.01 (inactive)
3,CC(=O)OC1CCC2(C)C(CCC3C2CCC2(C)C(C4=CC(=O)OC4)C(OC(C)=O)CC32O)C1 (stereo unspecified),1.01 (inactive)
4,CC[C@@H](C)NC=C1C(=O)NC(=O)NC1=O,1.01 (inactive)
5,CC(=O)OC1CC(OC2C(O)CC(OC3C(O)CC(OC4CCC5(C)C(CCC6C5CC(O)C5(C)C(C7=CC(=O)OC7)CCC65O)C4)OC3C)OC2C)OC(C)C1OC1OC(CO)C(O)C(O)C1O (stereo unspecified),0.995 (inactive)
6,COP(=S)(OC)Oc1ccc(Sc2ccc(OP(=S)(OC)OC)cc2)cc1,0.986 (inactive)
7,COc1cccc2c1C(=O)c1c(O)c3c(c(O)c1C2=O)C[C@@](O)(C(=O)CO)C[C@@H]3O[C@H]1C[C@H](N2CCO[C@H](OC)C2)[C@H](O)[C@H](C)O1,0.933 (inactive)
8,CC(C)(C)c1ccc(O)cc1,0.998 (inactive)
9,OCCN(CCO)CCO,0.97 (inactive)
10,COC(=O)[C@]1(Cc2ccccc2N=[N+]=[N-])N=C(c2ccc(OCCCO)cc2)O[C@@H]1c1ccccc1N=[N+]=[N-],1.03 (inactive)
11,Cc1c(N)nc([C@H](CC(N)=O)NC[C@@H](N)C(N)=O)nc1C(=O)N[C@H](C(=O)N[C@@H](C)[C@H](O)[C@@H](C)C(=O)N[C@@H](C(=O)NCCc1nc(-c2nc(C(=O)NCCC[S+](C)C)cs2)cs1)[C@@H](C)O)[C@@H](O[C@H]1O[C@H](CO)[C@H](O)[C@@H](O)[C@H]1O[C@H]1O[C@H](CO)[C@@H](O)[C@H](OC(N)=O)[C@@H]1O)c1c[nH]cn1,0.0355 (active)
12,CC(C)(O)/C=C/C(=O)[C@](C)(O)[C@H]1[C@H](O)C[C@@]2(C)[C@H]3CC=C4[C@@H](CC(=O)C(=O)C4(C)C)[C@]3(C)C(=O)C[C@]12C,0.979 (inactive)
13,O=C([O-])Cc1ccccc1.[Na+],0.934 (inactive)
14,CO[C@H]1[C@@H](O)C[C@@H](O[C@H]2[C@@H](O)C[C@@H](O[C@H]3[C@@H](O)C[C@@H](O[C@H]4CC[C@@]5(C)[C@@H](CC[C@H]6[C@@H]5C[C@@H](O)[C@@]5(C)[C@H](C7=CC(=O)OC7)CC[C@@]65O)C4)O[C@@H]3C)O[C@@H]2C)O[C@@H]1C,1 (inactive)
15,C[N+](C)(C)CCCCCCCCCC[N+](C)(C)C.[Br-].[Br-],1.05 (inactive)
16,CNC1C(O)C(OC2C(N)CC(N)C(OC3OC(C(C)O)C(O)C(O)C3N)C2O)OCC1(C)O (stereo unspecified),0.0438 (active)
17,CCCCCCCCCCCCCCCC[n+]1ccccc1,0.16 (active)
18,CN1[C@@H]2CC[C@@H]1C[C@H](O)C2 (stereo partly specified),1.01 (inactive)
19,CC(=O)OC1CC2(C)C(c3ccoc3)CC3OC32C2(C)C(=O)C(O)=C3C(C)(C)C(=O)C=CC3(C)C12 (stereo unspecified),1.06 (inactive)
20,CC(=O)OCC1=C(C(=O)O)N2C(=O)[C@@H](NC(=O)CCC[C@@H](N)C(=O)O)[C@@H]2SC1,1.02 (inactive)
21,O=S(=O)(O)O.Oc1cccc2cccnc12,0.0986 (active)
22,CCn1nc(-c2cccnc2)nc2c(=O)n(C)c(=O)nc1-2,0.846 (inactive)
23,COc1cccc(C2(N)CCCC2)c1,1.02 (inactive)
